The campaign covered roughly 1,400 compounds. About 350 (25%) were called active. Not shown: some 2% with an inconclusive outcome. How the calls were made is not given here. The list is a sample of the results. Potency and affinity values are given separately.
experiment: inhibitors of Clostridioides difficile proliferation – 4-point retest, confirmation (AID 1224921); details: Clostridioides difficile clinical isolate growth, OD600, 24 h, hits give low values; at 30 µM unless noted;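 further: plate controls were DMSO wells for no effect and levofloxacin 16 µg/mL wells for full effect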

Max activity, inactive:
CO[C@H]1CN(C)C(=O)c2cc(NC(C)=O)ccc2OC[C@@H](C)N(Cc2nccs2)C[C@H]1C -12.5% [at 8 µM]
CO[C@@H]1CN(C)C(=O)c2cc(NC(C)=O)ccc2OC[C@H](C)N(CC2CCCCC2)C[C@@H]1C 16.5%
CC(=O)N[C@H]1CC[C@@H](CCNC(=O)Nc2ccc(C(F)(F)F)cc2)O[C@H]1CO 10.2% [at 7.5 µM]
CC(=O)N[C@@H]1CC[C@H](CCNC(=O)Nc2ccc(C(F)(F)F)cc2)O[C@@H]1CO 16.8% [at 8 µM]
C[C@H]1CN([C@@H](C)CO)S(=O)(=O)c2ccc(C3=CCCCC3)cc2O[C@H]1CN(C)C(=O)C1CCCCC1 30.6%
C[C@@H]1CN([C@H](C)CO)C(=O)c2cc(Br)cnc2O[C@H]1CN(C)C(=O)c1ccccc1 -3.07% [at 8 µM]
C[C@H]1CN([C@@H](C)CO)S(=O)(=O)c2ccc(C#CC3CCCCC3)cc2O[C@H]1CN(C)Cc1cccnc1 35.6%
CO[C@H]1CN(C)C(=O)c2cc(NC(=O)c3ccc(F)cc3)ccc2OC[C@@H](C)N(C(C)=O)C[C@H]1C -8.16% [at 1.95 µM]
C[C@H](C(=O)N(C)C[C@H]1OCc2ccccc2-c2ccccc2C(=O)N([C@@H](C)CO)C[C@H]1C)c1ccccc1 18.3%
C[C@@H]1CN([C@H](C)CO)C(=O)c2cc(NC(=O)Nc3cccc4ccccc34)ccc2O[C@@H](C)CCCCO[C@H]1CN(C)S(=O)(=O)c1ccc(F)cc1 36.9%
C[C@@H]1CN([C@@H](C)CO)C(=O)Cc2cc(NC(=O)NC3CCCCC3)ccc2O[C@@H]1CN(C)S(=O)(=O)c1ccc(Cl)cc1 20.4%
C[C@@H]1CN([C@@H](C)CO)S(=O)(=O)c2ccc(C#CC3CC3)cc2O[C@H]1CN(C)Cc1cccnc1 34.2%
CCCNC(=O)N1C[C@H](C)[C@@H](OC)CN(C)C(=O)c2cc(NC(C)=O)ccc2OC[C@@H]1C -10.9% [at 1.95 µM]
COc1ccc(NC(=O)N[C@@H]2C=C[C@H](CC(=O)NC3CCCCC3)O[C@@H]2CO)cc1 13.1% [at 1.95 µM]
CCC(=O)N(C)C[C@@H]1Oc2cc(C#CCC3CCCC3)ccc2S(=O)(=O)N([C@@H](C)CO)C[C@H]1C 27.8%
O=C(C[C@H]1C=C[C@H](NC(=O)CCN2CCCCC2)[C@H](CO)O1)Nc1ccc(-c2ccccc2)cc1 11.2%
CCCC#Cc1ccc([C@@H]2[C@H](C#N)N(S(=O)(=O)c3cccc(F)c3)[C@H]2CO)cc1 21.1%
COc1ccc(NC(=O)N(C)C[C@@H]2Oc3ncc(-c4cccnc4)cc3C(=O)N([C@@H](C)CO)C[C@@H]2C)cc1 -18.5% [at 8 µM]
CC(C)CC#Cc1ccc2c(c1)O[C@@H](CN(C)C(=O)c1ccccc1F)[C@@H](C)CN([C@@H](C)CO)S2(=O)=O 18%
O=C(C[C@H]1CC[C@H]2[C@@H](COC[C@@H](O)CN2Cc2cccc(Cl)c2)O1)NCC1CCCCC1 11.9% [at 8 µM]
COc1ccccc1S(=O)(=O)N(C)C[C@H]1Oc2cc(C#CCC(C)C)ccc2S(=O)(=O)N([C@@H](C)CO)C[C@@H]1C 10.5%
C[C@H]1CN([C@@H](C)CO)S(=O)(=O)c2ccc(Br)cc2O[C@@H]1CN(C)Cc1cccc(F)c1 41.5%
C[C@H]1CN([C@@H](C)CO)C(=O)c2c(c3ccccc3n2C)-c2ccccc2CO[C@H]1CN(C)S(=O)(=O)CC(F)(F)F 14.7%
CCCC(=O)Nc1ccc2c(c1)OC[C@H](C)N(Cc1ccncc1)C[C@@H](C)[C@H](OC)CN(C)C2=O 14.3%
CCCN1C[C@@H](C)[C@@H](OC)CN(C)C(=O)c2cc(NC(=O)CC)ccc2OC[C@H]1C -7.79% [at 0.5 µM]
CO[C@@H]1CN(C)C(=O)c2cc(NS(=O)(=O)c3cccc(F)c3)ccc2OC[C@@H](C)N(Cc2cc(F)ccc2F)C[C@@H]1C 14.2%
NC(=O)[C@@H]1[C@H]2C(=O)O[C@H](c3ccccc3)[C@H](c3ccccc3)N2[C@H](c2ccc(O)cc2)[C@@]12C(=O)Nc1ccc(C#CC3=CCCCC3)cc12 21.8%
CCCN1C[C@H](C)[C@@H](OC)CN(C)C(=O)c2ccc(NC(=O)Nc3c(C)noc3C)cc2OC[C@@H]1C 29.7%
C[C@@H]1CN([C@@H](C)CO)C(=O)c2ccccc2-c2ccccc2CO[C@H]1CN(C)C(=O)c1ccc(F)cc1 -6.68% [at 8 µM]
C[C@@H]1CN([C@@H](C)CO)C(=O)Cc2cc(NC(=O)c3ccncc3)ccc2O[C@@H]1CN(C)Cc1ccc(-c2ccccc2)cc1 41.4%
N#C[C@H]1[C@@H](c2ccc(C#CC3CCCCC3)cc2)[C@@H](CO)N1C(=O)Cc1ccccn1 24.3% [at 0.5 µM]
C[C@H](CO)N1C[C@H](C)[C@@H](CN(C)Cc2ccccc2)Oc2ccc(NS(C)(=O)=O)cc2CC1=O 28% [at 35 µM]
CO[C@@H]1CN(C)C(=O)c2ccc(NC(=O)c3ccc(F)cc3)cc2OC[C@@H](C)N(C(=O)c2ccc(F)cc2)C[C@@H]1C -7.95% [at 0.5 µM]
C[C@@H](NC(=O)C[C@H]1C=C[C@H](NC(=O)C2CCC2)[C@@H](CO)O1)c1ccccc1 -13.6% [at 0.5 µM]
CCC(=O)N1C[C@H](C)[C@H](OC)CN(C)C(=O)c2cc(NS(=O)(=O)CC)ccc2OC[C@H]1C -9.49% [at 1.95 µM]
C[C@H]1CN([C@@H](C)CO)S(=O)(=O)c2ccc(C#CC3CC3)cc2O[C@@H]1CN(C)Cc1ccncc1 47%
C[C@@H]1CN([C@@H](C)CO)C(=O)c2c(c3ccccc3n2C)-c2ccccc2CO[C@@H]1CN(C)Cc1cccc(C(=O)O)c1 -12.2% [at 8 µM]
Cc1ccc(F)cc1S(=O)(=O)N[C@H]1CCN(Cc2ccc(OC(C)C)cc2)C1 21.6%
COc1ccc(CN(C)C[C@H]2Oc3c(NC(=O)Nc4ccc(C(F)(F)F)cc4)cccc3C(=O)N([C@@H](C)CO)C[C@@H]2C)cc1 32.3% [at 8 µM]
COc1ccc(CN(C)C[C@@H]2Oc3c(NC(=O)Nc4ccc(C(F)(F)F)cc4)cccc3C(=O)N([C@@H](C)CO)C[C@H]2C)cc1 38%
COc1cccc(S(=O)(=O)N[C@@H]2CC[C@H](CCN)O[C@@H]2CO)c1 -11.8% [at 1.95 µM]
CNC[C@@H]1Oc2cc(C#CCC3CCCC3)ccc2S(=O)(=O)N([C@H](C)CO)C[C@H]1C 18.8% [at 8 µM]
CCS(=O)(=O)Nc1ccc2c(c1)C(=O)N(C)C[C@H](OC)[C@H](C)CN(C)[C@H](C)CO2 -7.51% [at 1.95 µM]
CCCC#Cc1ccc2c(c1)O[C@H](CN(C)Cc1ccncc1)[C@@H](C)CN([C@@H](C)CO)S2(=O)=O 18.4%
CO[C@@H]1CN(C)C(=O)c2ccc(NC(=O)C3CCC3)cc2OC[C@@H](C)N(S(=O)(=O)c2ccc(Cl)cc2)C[C@H]1C -9.7% [at 2.1 µM]
C[C@H](CO)N1C[C@H](C)[C@@H](CN(C)C(=O)Nc2ccc3c(c2)OCO3)Oc2cc(C#Cc3cccnc3)ccc2S1(=O)=O -15.3% [at 8 µM]
O=C(N[C@H]1CC[C@@H](CCNS(=O)(=O)Cc2ccccc2)O[C@@H]1CO)c1ccc2c(c1)OCO2 16.7%
CN(C)C(=O)C[C@@H]1CC[C@H](NC(=O)c2ccc(F)cc2)[C@H](CO)O1 -7.24% [at 1.95 µM]
C[C@@H](NC(=O)C[C@@H]1C=C[C@@H](NC(=O)C2CCC2)[C@H](CO)O1)c1ccccc1 -14.9%
COc1ccc(C(=O)Nc2ccc3c(c2)OC[C@@H](C)N(C(=O)C2CC2)C[C@@H](C)[C@H](OC)CN(C)C3=O)cc1 3.99% [at 35 µM]
CO[C@H]1CN(C)C(=O)c2ccc(NC(=O)c3ccccc3F)cc2OC[C@H](C)N(CC2CC2)C[C@H]1C -14.6% [at 1.95 µM]
C[C@@H]1CN([C@@H](C)CO)C(=O)Cc2cc(NS(C)(=O)=O)ccc2O[C@@H]1CN(C)Cc1ccc(-c2ccccc2)cc1 21.7%
CNC[C@@H]1Oc2cc(-c3ccccc3F)ccc2S(=O)(=O)N([C@H](C)CO)C[C@H]1C 24.6%
O=C(Cc1ccncc1)NCC[C@H]1CC[C@H](NC(=O)C2CCC2)[C@H](CO)O1 -8.69% [at 1.95 µM]
CN(C)C(=O)C[C@@H]1CC[C@H](NC(=O)c2ccc(F)cc2)[C@@H](CO)O1 5.78% [at 8 µM]
O=C(Cc1ccncc1)NCC[C@H]1CC[C@H](NC(=O)C2CCC2)[C@@H](CO)O1 -8.1% [at 35 µM]
O=C(Cc1ccncc1)NCC[C@@H]1CC[C@H](NC(=O)C2CCC2)[C@@H](CO)O1 -11.9% [at 0.5 µM]
COc1ccc(-c2ccc3c(c2)O[C@H](CN(C)Cc2cccnc2)[C@@H](C)CN([C@H](C)CO)S3(=O)=O)cc1 25.8%
C[C@@H]1CN([C@H](C)CO)C(=O)Cc2cc(NC(=O)c3ccncc3)ccc2O[C@H]1CN(C)Cc1ccc(Cl)c(Cl)c1 5.9% [at 35 µM]
